Values joined by “and” are separate entries in the source; they are usually repeats but may differ in a detail not shown here. Equal entries are not always repeated. Inconclusive results are not listed. Where a structure was tested more than once in an assay, its records may differ in their call. Active and inactive are the calls of the source. Unless noted, calls come from the whole dose curve; as a rule, active = well fitted curve in the direction sought with a large enough effect in the repeat runs; inconclusive = weak or mixed curves; inactive = no such curve, though single readings can be large; an effect the other way counts as inactive or inconclusive.

This note sets out measurements from PubChem BioAssay (Tox21).

Assay [1] addresses Luciferin 4-monooxygenase (Photinus pyralis) (UniProt P08659). As to the kind of experiment: qHTS assay to identify small molecule inhibitors of firefly luciferase (AID 1224835). For activity change, negative = inhibition: series mostly up to about 120 µM. Note: nearly all actives have a fitted effect of over 25% in size. Note: potency is the fitted concentration of half-maximal effect. The method in brief:
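Inhibition of purified Photinus luciferase is measured by luminescence. Substrate levels (D-luciferin, ATP) sit at their KM values. Each compound is tested in a concentration series.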

Assay [2] in a line: qHTS assay to identify small molecule agonists of the constitutive androstane receptor (CAR) signaling pathway - cell viability counter screen (AID 1224836). For viability change, negative = cytotoxic: series mostly up to about 92 µM. Note: nearly all actives have a fitted effect of over 45% in size. Note: potency is the fitted concentration of half-maximal effect. The method in brief:
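Cells were seeded and incubated 4 hrs. Compounds were added across 15 concentrations together with PK11195 at 0.75 uM final. Plates were incubated 23 hrs at 37 C. CellTiter-Fluor was added and fluorescence measured.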
In general terms: qHTS replaces the single test concentration by a dilution series.

Assay [3] can be described thus: qHTS assay to identify small molecule antagonists of the constitutive androstane receptor (CAR) signaling pathway - cell viability counter screen (AID 1224837). For activity change, negative = cytotoxicity: series mostly up to about 92 µM. Note: nearly all actives have a fitted effect of over 45% in size. Note: potency is the fitted concentration of half-maximal effect. The method in brief:
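Read-out: CellTiter-Fluor fluorescence after 23 hr at 37 C/5% CO2. Cells: HepG2 double-stable for hCAR and CYP2B6-2.2kb. Compounds tested at 15 concentrations in the presence of CITCO, final concentration 50 nM.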

In assay [4] the target is Nuclear receptor subfamily 1 group I member 3 (Homo sapiens) (UniProt Q14994). As to the kind of experiment: qHTS assay to identify small molecule antagonists of the constitutive androstane receptor (CAR) signaling pathway (AID 1224838).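 Note: HepG2 cells stably expressing hCAR with CYP2B6 luciferase reporter stimulated by CITCO; nearly all actives have a fitted effect of over 40% in size.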 The method, boiled down:
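Read-out: ONE-Glo luciferase luminescence after 30 min at room temperature. HepG2-CYP2B6-hCAR double-stable cells, compounds in 15-point titration plus 50 nM CITCO final, 24 h at 37 C/5% CO2.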

Assay [5] has the same target. As to the kind of experiment: qHTS assay to identify small molecule agonists of the constitutive androstane receptor (CAR) signaling pathway (AID 1224839).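 For activation: HepG2 cells stably carrying human CAR and a CYP2B6 luciferase reporter; series mostly up to about 92 µM.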 Note: nearly all actives have a fitted effect of over 15% in size. Note: potency is the fitted concentration of half-maximal effect. The method, boiled down: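 Cells were plated and incubated 4 hrs, then dosed with compounds at 15 concentrations. PK11195 was added to 0.75 uM final. After 24 hrs at 37 C, luciferase luminescence was measured.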

Assay [6] can be described thus: qHTS assay to identify small molecule antagonists of the estrogen related receptor signaling pathway with the pleiotropic PPARgamma coactivator (PGC) from Tox21 10K library - cell viability counter screen (AID 1224840; active = well fitted cell-killing curve with a large enough effect in the repeat runs, not every such curve was filed as active; note: nearly all actives have a fitted effect of over 40% in size; note: potency is the fitted concentration of half-maximal effect). The method in brief:
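Fluorescence read-out of CellTiter-Fluor viability reagent, added after cells had been exposed to compound in DMSO for 17.5 h at 37 C; 30 min development at 37 C/5% CO2. Cells: PGC/ERR line, 2,000/well.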

Assay [7] can be described thus: qHTS assay to identify small molecule antagonists of the estrogen related receptor signaling pathway with the pleiotropic PPARgamma coactivator (PGC) from Tox21 10K library (AID 1224841; call rule not given here; note: actives are mostly falling curves and most rising ones were filed inactive; nearly all actives have a fitted effect of over 50% in size; note: potency is the fitted concentration of half-maximal effect; for activity, negative = inhibition: series mostly up to about 92 µM). The method in brief: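 Luminescence read-out (One-Glo luciferase reagent, 30 min at room temperature) from PGC/ERR cells exposed to DMSO-dissolved test compounds for 18 h at 37 C; cells, 2,000 per well, had been preincubated 6 h before compound transfer.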

A short description of assay [8]: qHTS assay to identify small molecule agonists of the estrogen related receptor signaling pathway with the pleiotropic PPARgamma coactivator (PGC) from Tox21 10K library (AID 1224842). Note: nearly all actives have a fitted effect of over 15% in size. The method, boiled down: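 Luminescence from One-Glo (30 min, room temperature) measured after PGC/ERR cells had 18 h at 37 C with pinned compound (23 nL in DMSO). Cells had been seeded at 2,000 per well and pre-incubated 6 h.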

Assay [9] can be described thus: qHTS assay to identify small molecule agonists of the hypoxia (HIF-1) signaling pathway - cell viability counter screen (AID 1224844; calls by dose curve; note: nearly all actives have a fitted effect of over 50% in size). The method in brief: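 CellTiter-Glo luminescence read-out, 30 min RT, taken in the same wells as the beta-lactamase HRE reporter assay; HRE-bla ME-180 cells, 0.5% dialyzed FBS, 17 hr compound treatment at 37C, 5% CO2.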
The target of assay [10] is Thyrotropin receptor (Homo sapiens) (UniProt P16473). As to the kind of experiment: qHTS assay to identify small molecule agonists of the thyroid stimulating hormone receptor (TSHR) signaling pathway (AID 1224843; calls by dose curve; note: nearly all actives have a fitted effect of over 45% in size). The method in brief:
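Agonist activity read as cAMP rise via d2/cryptate HTRF competition, 1 h room-temperature detection, in HEK293 cells expressing TSHR. Fifteen-point titrations, each run in triplicate, with a 30 min room-temperature incubation beforehand.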
% is set by controls: 0 for no effect and ±100 for the full control effect.

Thyrotropin receptor (Homo sapiens), sequence (P16473 whole entry, looked up): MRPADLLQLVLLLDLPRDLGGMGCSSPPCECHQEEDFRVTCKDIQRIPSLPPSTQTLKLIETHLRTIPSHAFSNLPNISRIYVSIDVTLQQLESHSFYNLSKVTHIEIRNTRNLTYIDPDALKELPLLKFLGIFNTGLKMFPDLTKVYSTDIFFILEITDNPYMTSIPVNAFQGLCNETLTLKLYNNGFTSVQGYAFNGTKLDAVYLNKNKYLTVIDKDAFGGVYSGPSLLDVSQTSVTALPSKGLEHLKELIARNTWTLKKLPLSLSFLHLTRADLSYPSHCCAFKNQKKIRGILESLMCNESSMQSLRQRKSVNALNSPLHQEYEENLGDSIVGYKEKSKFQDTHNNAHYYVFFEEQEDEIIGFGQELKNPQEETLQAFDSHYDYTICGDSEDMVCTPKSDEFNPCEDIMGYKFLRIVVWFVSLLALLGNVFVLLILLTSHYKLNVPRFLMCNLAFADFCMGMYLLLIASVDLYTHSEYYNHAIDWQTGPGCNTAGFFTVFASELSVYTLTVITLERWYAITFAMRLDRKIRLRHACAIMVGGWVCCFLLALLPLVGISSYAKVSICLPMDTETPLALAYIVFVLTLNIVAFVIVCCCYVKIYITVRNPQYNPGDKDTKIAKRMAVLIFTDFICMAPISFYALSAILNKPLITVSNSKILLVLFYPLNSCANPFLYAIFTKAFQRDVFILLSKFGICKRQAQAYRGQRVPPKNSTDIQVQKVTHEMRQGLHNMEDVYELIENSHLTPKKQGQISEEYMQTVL
Luciferin 4-monooxygenase (Photinus pyralis), sequence (P08659 whole entry, looked up): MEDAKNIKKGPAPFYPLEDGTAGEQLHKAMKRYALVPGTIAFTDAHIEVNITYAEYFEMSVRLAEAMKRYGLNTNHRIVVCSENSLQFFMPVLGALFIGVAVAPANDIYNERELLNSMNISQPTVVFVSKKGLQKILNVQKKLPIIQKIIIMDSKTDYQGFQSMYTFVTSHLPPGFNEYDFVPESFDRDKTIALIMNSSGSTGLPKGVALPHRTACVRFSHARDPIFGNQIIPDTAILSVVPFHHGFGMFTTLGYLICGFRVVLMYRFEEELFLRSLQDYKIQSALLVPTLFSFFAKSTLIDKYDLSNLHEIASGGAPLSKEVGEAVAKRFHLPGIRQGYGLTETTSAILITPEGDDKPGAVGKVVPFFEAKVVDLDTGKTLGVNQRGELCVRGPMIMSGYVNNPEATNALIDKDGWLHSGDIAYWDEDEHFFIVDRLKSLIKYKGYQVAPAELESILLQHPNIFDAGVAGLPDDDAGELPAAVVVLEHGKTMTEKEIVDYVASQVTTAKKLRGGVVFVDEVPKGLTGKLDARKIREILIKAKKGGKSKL
Nuclear receptor subfamily 1 group I member 3 (Homo sapiens), sequence (Q14994 whole entry, looked up): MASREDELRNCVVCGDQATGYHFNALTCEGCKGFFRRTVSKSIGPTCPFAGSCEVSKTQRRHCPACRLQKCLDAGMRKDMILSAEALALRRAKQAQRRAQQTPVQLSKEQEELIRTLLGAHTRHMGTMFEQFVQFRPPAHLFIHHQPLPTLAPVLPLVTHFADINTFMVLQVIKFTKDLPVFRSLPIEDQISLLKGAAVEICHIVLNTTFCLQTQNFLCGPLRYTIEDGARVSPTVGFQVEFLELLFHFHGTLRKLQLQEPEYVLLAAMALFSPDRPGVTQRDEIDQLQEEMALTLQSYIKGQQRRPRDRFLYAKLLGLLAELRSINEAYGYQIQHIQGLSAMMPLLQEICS

Consider `c1cnc2cc3c(cc2n1)C1CNCC3C1`, for which the Potency result in assay [1], in assay [2], in assay [3], in assay [4], in assay [5] and in assay [6] was “inactive” each time. For the same compound, the Potency entry in assay [7], in assay [8] and in assay [9] was “inactive” throughout.
As for `Cc1cc(C(C)(C)C)c(O)c(C(C)(C)C)c1`, the Potency result in assay [1], in assay [2], in assay [3], in assay [4], in assay [5] and in assay [6] was “inactive” throughout. In addition, the Potency result in assay [10] and in [9] was “inactive” each time.
For the compound `CC(C)(c1ccccc1)c1ccc(Nc2ccc(C(C)(C)c3ccccc3)cc2)cc1`, the Potency result in assay [1], in assay [2], in [3], in assay [4], in assay [5] and in assay [6] was “inactive” each time. In addition, the Potency result in [7], in assay [8], in assay [10] and in assay [9] was “inactive” each time.
Consider `CCCCCCC(O)CCCCCCCCCCC(=O)O` (stereo unspecified), for which the Potency result in assay [1], in assay [2], in [3], in assay [4], in [5] and in [6] was “inactive” throughout. Further, the Potency result in assay [7], in assay [8], in assay [10] and in assay [9] was “inactive” in each case.
For the compound `CC1=C(C=O)C(C)(C)CC=C1`, the Potency entry in assay [1], in assay [2], in assay [3], in assay [4], in assay [5] and in assay [6] was “inactive” in each case. Besides, the Potency result in assay [7], in [8], in assay [10] and in [9] was “inactive” in each case.
Take `CCCCCCCCCCCCCCCCCl`: in assay [1], the activity change, negative = inhibition was 0.302% [at 23.6 µM] (inactive). Besides, the results for the viability change, negative = cytotoxic in assay [2] and in assay [6] were -1.15% [at 19 µM] (inactive) and 6.02% [at 19 µM] (inactive), respectively. Moreover, the activity change, negative = cytotoxicity in [3] was -1.23% [at 19 µM] (inactive); in assay [9], 8.74% [at 15.8 µM] (inactive). Further, the activity, negative = inhibition in [4] is -1.8% [at 19 µM] (inactive); in [7] it was 65% [at 19 µM] (inactive). Also, the values for the activation in assay [5], in assay [8] and in assay [10] were -1.81% [at 19 µM] (inactive), 5.12% [at 19 µM] (inactive) and 0.927% [at 19 µM] (inactive), respectively.
For `O=C(O)CCc1ccccc1`, the Potency entry in assay [1], in [2], in [3], in [4], in assay [5] and in assay [6] was “inactive” in each case. In addition, the Potency result in assay [7], in [8], in assay [10] and in [9] was “inactive” each time.
Turning to `NC(Cc1ccc(Cl)cc1)C(=O)O` (stereo unspecified), in assay [1], the activity change, negative = inhibition was 3.14% [at 0.435 µM] (inactive). In addition, the viability change, negative = cytotoxic in assay [2] was 1.54% [at 0.349 µM] (inactive); in [6], -10% [at 0.349 µM] (inactive). Besides, the results for the activity change, negative = cytotoxicity in assay [3] and in assay [9] were 6.69% [at 0.349 µM] (inactive) and 0.588% [at 0.29 µM] (inactive), respectively. The activity, negative = inhibition in [4] is -14.1% [at 0.349 µM] (inactive); in assay [7], 0.39% [at 0.349 µM] (inactive). Moreover, the activation was 0.949% [at 0.349 µM] (inactive) in assay [5], 0.108% [at 0.349 µM] (inactive) in assay [8] and -0.308% [at 0.349 µM] (inactive) in [10].
Consider `CCOC(=O)C(C)C(C)=O` (stereo unspecified), for which the Potency entry in assay [1], in [2], in assay [3], in [4], in assay [5] and in assay [6] was “inactive” each time. The Potency result in assay [7], in [8], in assay [10] and in assay [9] was “inactive” throughout.
For the compound `CC(=O)C1=C(C)[C@@H]2C[C@@]3(C1)[C@H](C)CC[C@H]3C2(C)C`, the Potency result in assay [1], in assay [2], in [3], in assay [4], in assay [6] and in assay [10] was “inactive” in each case. For the same compound, the Potency result in [9] is “inactive”. For the same compound, the Potency in assay [5] is 40.3 µM (active) and 27.3 µM (active).
As to `CCN1CCCC1CNC(=O)c1cc(S(=O)(=O)CC)c(N)cc1OC` (stereo unspecified), the Potency entry in assay [1], in assay [2], in assay [3], in [4], in assay [5] and in assay [6] was “inactive” in each case. In addition, the Potency result in [7], in assay [8], in assay [10] and in [9] was “inactive” each time.
Turning to `COc1ccc(Cc2cnc(N)nc2N)cc1OC`, the Potency result in [1], in assay [2], in assay [3], in [4], in assay [5] and in assay [6] was “inactive” each time. Also, the Potency entry in assay [7], in assay [8], in assay [10] and in assay [9] was “inactive” each time.
On to `Cc1cc(C2(c3cc(C)c(O)cc3C)OS(=O)(=O)c3ccccc32)c(C)cc1O`, for which the Potency in assay [1] is 35.6 µM (active); in assay [2] it was 24.3 µM (active) and 27.3 µM (active); in [3] it was 24.3 µM (active) and 19.3 µM (active); in assay [6] it was 19.3 µM (active); in [7] it was 34.4 µM (active) and inactive. Further, the Potency entry in [4], in assay [5], in [8], in assay [10] and in assay [9] was “inactive” each time.
As to `NC(N)=NC(=O)Cc1c(Cl)cccc1Cl`, the Potency result in [1], in assay [2], in assay [3], in assay [4], in assay [5] and in assay [6] was “inactive” in each case. Also, the Potency result in [7], in assay [8], in [10] and in [9] was “inactive” throughout.
Turning to `C=CS(=O)(=O)O`, the Potency entry in assay [1], in assay [2], in [3], in assay [4], in assay [5] and in assay [6] was “inactive” in each case. Also, the Potency entry in assay [7], in [8], in assay [10] and in assay [9] was “inactive” in each case.
Turning to `OCCN1CCNCC1`, the Potency result in [1], in [2], in assay [3], in [4], in [5] and in [6] was “inactive” in each case. The Potency entry in assay [7], in [8], in assay [10] and in assay [9] was “inactive” in each case.
As to `CC[C@@H](N)CO`, the Potency result in [1], in assay [2], in assay [3], in assay [4], in assay [5] and in [6] was “inactive” each time. Further, the Potency result in assay [7], in assay [8], in assay [10] and in [9] was “inactive” each time.
As for `CC(C)(C)c1ccccc1`, the Potency entry in assay [1], in assay [2], in assay [3], in assay [5], in assay [6] and in assay [7] was “inactive” in each case. Besides, the Potency result in assay [8], in assay [10] and in assay [9] was “inactive” throughout.
On to `COC(c1ccccc1)(c1ccccc1)[C@H](Oc1nc(C)cc(C)n1)C(=O)O`, for which the Potency entry in assay [1], in assay [2], in [3], in assay [5], in assay [6] and in [7] was “inactive” each time. The Potency result in assay [8], in [10] and in [9] was “inactive” in each case.
In the case of `O=C(O)c1cc(Cl)cc(Cl)c1`, the Potency entry in [1], in assay [2], in [3], in [5], in assay [6] and in [7] was “inactive” throughout. Further, the Potency result in assay [8], in assay [10] and in [9] was “inactive” each time.
Consider `CCOc1ccc2c(c1)C(C)=CC(C)(C)N2`, for which the Potency in [1] was 56.1 µM (active) and 63.3 µM (active); in assay [5], 27.2 µM (active) and 27.3 µM (active). Further, the Potency result in assay [2], in [3], in assay [6], in assay [7], in assay [8] and in [10] was “inactive” throughout. The Potency entry in assay [9] was “inactive”.
